Only a selection was taken, and hits are over-represented in it overall.
KDM5B inhibitor: inhibitors of human KDM5B histone demethylase; KDM5B demethylase, FDH-coupled NADH fluorescence (FDH is formaldehyde dehydrogenase); Q9UGL1; 2.6% of 220,000 active; Potency, µM (top dose mostly 57.7 µM), hits mostly inhibitors; AID 1347165; active = well fitted inhibition curve with a large enough effect; note: 0% is about no effect; nearly all actives have a fitted effect of over 70% in size
Target sequence (Q9UGL1 whole entry, looked up): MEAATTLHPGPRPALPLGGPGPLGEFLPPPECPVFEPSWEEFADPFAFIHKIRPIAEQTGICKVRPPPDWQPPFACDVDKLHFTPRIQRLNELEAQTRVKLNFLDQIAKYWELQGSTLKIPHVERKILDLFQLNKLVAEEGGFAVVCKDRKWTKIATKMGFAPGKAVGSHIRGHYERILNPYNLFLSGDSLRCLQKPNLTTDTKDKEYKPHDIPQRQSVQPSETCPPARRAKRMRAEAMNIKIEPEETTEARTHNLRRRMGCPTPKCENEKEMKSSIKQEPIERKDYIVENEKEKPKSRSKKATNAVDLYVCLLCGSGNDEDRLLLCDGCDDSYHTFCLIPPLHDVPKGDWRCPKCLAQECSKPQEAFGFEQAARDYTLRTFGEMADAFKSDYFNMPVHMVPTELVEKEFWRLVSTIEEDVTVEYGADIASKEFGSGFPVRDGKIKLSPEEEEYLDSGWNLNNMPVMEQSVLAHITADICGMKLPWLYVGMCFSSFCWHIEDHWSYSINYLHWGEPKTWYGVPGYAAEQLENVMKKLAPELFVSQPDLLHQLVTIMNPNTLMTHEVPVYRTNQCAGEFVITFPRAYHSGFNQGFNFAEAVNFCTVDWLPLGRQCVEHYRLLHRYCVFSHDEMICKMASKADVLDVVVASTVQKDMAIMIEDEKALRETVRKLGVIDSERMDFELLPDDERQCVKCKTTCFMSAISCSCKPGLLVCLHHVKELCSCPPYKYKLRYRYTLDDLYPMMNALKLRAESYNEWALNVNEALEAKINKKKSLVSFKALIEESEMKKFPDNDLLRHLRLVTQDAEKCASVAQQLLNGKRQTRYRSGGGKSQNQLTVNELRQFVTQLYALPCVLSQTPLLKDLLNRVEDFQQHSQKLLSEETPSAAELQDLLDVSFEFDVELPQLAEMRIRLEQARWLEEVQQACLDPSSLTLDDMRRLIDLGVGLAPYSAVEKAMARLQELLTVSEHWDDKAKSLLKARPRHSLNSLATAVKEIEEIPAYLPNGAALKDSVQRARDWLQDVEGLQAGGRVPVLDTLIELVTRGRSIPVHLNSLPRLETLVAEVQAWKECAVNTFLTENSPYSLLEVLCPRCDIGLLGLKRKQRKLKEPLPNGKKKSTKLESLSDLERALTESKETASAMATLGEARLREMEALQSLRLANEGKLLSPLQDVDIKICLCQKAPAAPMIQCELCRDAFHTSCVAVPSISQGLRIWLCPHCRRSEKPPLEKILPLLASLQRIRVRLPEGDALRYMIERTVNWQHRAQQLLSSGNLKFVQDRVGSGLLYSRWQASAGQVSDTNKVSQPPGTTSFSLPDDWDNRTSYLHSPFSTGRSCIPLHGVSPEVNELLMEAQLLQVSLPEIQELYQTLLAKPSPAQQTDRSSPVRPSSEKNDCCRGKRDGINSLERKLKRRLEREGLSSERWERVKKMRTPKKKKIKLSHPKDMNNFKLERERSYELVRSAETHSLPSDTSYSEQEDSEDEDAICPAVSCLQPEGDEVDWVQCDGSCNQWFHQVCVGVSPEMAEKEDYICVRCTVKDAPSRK
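KDM5BΔAP (200 nM final) in 50 mM HEPES pH 7.5, 0.01% Tween-20 was preincubated 10 min at RT with compound over a concentration range. Substrate mix (H3K4me3 12.5 µM, α-KG 25 µM, Fe²⁺, ascorbate, NAD⁺, FDH) was added, and NADH fluorescence change over 30 min gave dose-response curves.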
The depositor's hits bear a star; i = inactive; ! = a repeat was not active; [ ] = remark or other dose. Potency is the fitted concentration of half-maximal effect.

SMILES	KDM5B inhibitor
CCOc1ccc2nc(N3CCCC(C(=O)NCc4ccc(OC)cc4)C3)sc2c1 (stereo not given)	i
O=C(Nc1ccc(F)c(F)c1)c1ccc(Cn2ccn3nc4c(c3c2=O)CCCC4)cc1	25µM*
Cc1ccc(-c2cc(N3CCCN(C(=O)CCc4ccccc4)CC3)n[nH]2)cc1C	16µM*
COCCCN1C(=O)CS/C1=N\S(=O)(=O)c1ccccc1	i
Cc1oc2cc(OC(=O)c3ccc4c(c3)OCO4)ccc2c(=O)c1-c1ccccc1	i
CCOC(=O)C(NC(=O)c1ccc(F)cc1)c1c(C)nn(-c2ccc(F)cc2)c1C (stereo not given)	i
COc1ccc(-c2ccc3nnc(CNC(=O)c4cccc(OC)c4)n3n2)cc1	28µM*
O=C(c1cccc(C(F)(F)F)c1)N1CCC(c2nn(-c3ccc(Cl)cc3)c(=O)[nH]2)CC1	i
Cc1oc(-c2ccccc2F)nc1CSc1nnc(C)n2c1cc1occc12	i
Cc1ccc2oc(C(=O)Nc3nonc3-c3cccs3)c(C)c2c1	i
Cc1noc(C)c1C(=O)N(C)Cc1ccc2c(c1)OCO2	i
COc1cccc(NC(=O)c2sc3nc(C)c(C(=O)Nc4ccc(C)cc4C)c(-c4cccs4)c3c2N)c1	i
COc1ccccc1-c1ccnc(N[C@H]2CO[C@H]3[C@@H]2OC[C@@H]3NC(=O)N2CCOCC2)n1	25µM*
COc1ccc2cc(CNC(=O)CNC(=O)c3ccccc3)ccc2c1	i
CC(Sc1ccccc1C(=O)NCC(=O)C(C)(C)C)C(=O)Nc1ccc(F)cc1 (stereo not given)	i
CSc1nc(N)n(-c2cc(C(F)(F)F)ccn2)n1	i
Clc1ccccc1C1Cn2cnc(-c3nc(-c4ccncc4)no3)c2CO1 (stereo not given)	i
Cn1cc(C(NC(=O)c2ccc3c(c2)ncn3CCO)C2CC(O)C2)cn1 (stereo not given)	i
Cc1ccc(NC(=O)C2CCC(C(C)(C)C)CC2)cc1 (stereo not given)	i
O=C(NCc1nnc2c(-c3nc(C4CC4)no3)cccn12)C1CCC1	28µM*
O=C(COc1ccc(Cl)cc1Cl)OCC(=O)c1ccccc1	i
CN1CC2(CCCN(Cc3cc4ccccc4o3)C2)OC1=O (stereo not given)	i
COc1ccc(CNC(=O)CC2CCOCC2)c(OC)c1	i
O=C1CC2(C(=O)Nc3cc(F)ccc32)c2sc(C(=O)O)c(-c3ccccc3)c2N1 (stereo not given)	i
CCn1c(CN2CCCCC2)nc2cc(NC(=O)c3ccccc3[N+](=O)[O-])ccc21	i
SMILES	KDM5B inhibitor
CC(=O)NC1(C)CCN(Cc2cccc(-c3ccc(N4CCOCC4)cc3)c2)C1 (stereo not given)	32µM*
Cc1cc(Cl)ccc1NC(=O)c1cnc(-c2ccccc2)nc1-c1ccncc1	i
CC(C)(O)CCc1cccc(C(=O)N2CC=C(c3ccc(F)cc3)CC2)c1	i
COc1ccc2c(c1)CC/C(=C\c1cccc(Br)c1)C2=O	i
CN(Cc1cccc(CCN)c1)Cc1cnn(-c2ccc(F)cc2)c1	i
COc1ccccc1N(CC(=O)N/N=C/c1ccccc1C(=O)O)S(C)(=O)=O	i
COc1ccc(C(=O)NC2CCN(c3cc(-c4cccs4)[nH]n3)C2)cc1OC (stereo not given)	11µM*
Cc1cc(CNC(=O)c2ccc3c(c2)OCO3)c2ccccc2n1	i
COc1cccc(-c2nc(CS(=O)(=O)CC(=O)Nc3ccc(F)cc3C)c(C)o2)c1	i
O=C(c1ccccc1)N1CCCC2(C1)Nc1cccnc1NC2=NC1CCCC1 (stereo not given)	28µM*
COc1cc(NC(=O)c2cc(S(=O)(=O)N3CCc4ccccc43)cn2C)cc(OC)c1	i
COc1ccccc1NC(=O)c1ccc2[nH]c(C)cc(=O)c2c1	i
CS(=O)(=O)N(C1CC1)C1CCOC2(CCN(C(=O)COc3ccc(F)cc3)CC2)C1 (stereo not given)	i
Cc1nnc(NC(=O)c2cc(S(=O)(=O)N(C)C)ccc2F)s1	i
O=C(NCc1cccnc1)c1ccc2nccn2c1	112µM*!
CCC(NC(=O)OC)C12CC3CC(CC(C3)C1)C2 (stereo not given)	i
CCS(=O)(=O)N1CCC(Cc2nc(-c3cccnc3)n[nH]2)C1 (stereo not given)	i
COc1ccccc1CCNC(=O)C1CC(c2ccccc2)CN(C(=O)C2CC2)C1 (stereo not given)	i
COCCN1CCCC2(CCN(c3nc(C)nc4sccc34)C2)C1=O (stereo not given)	i
c1cnc2nc(-c3ccncc3)[nH]c2c1	32µM*
Cn1nccc1CN1CCC2(CC1)COc1ccccc1NC2=O	i
COc1cccc([S+](=O)([O-])N2CCC3(C2)NC(=O)c2ccccc2O3)c1 (stereo not given)	i
C[S+](=O)([O-])c1cccc(-c2cnc3[nH]cc(CC(N)=O)c3c2)c1	i
CCCc1ccc(S(=O)(=O)N2CCN(C3CCN(CCOC)C3=O)CC2)cc1 (stereo not given)	i
COc1ccc(C(CNC(=O)COc2ccc(C)c(C)c2)N2CCCCC2)cc1 (stereo not given)	i
SMILES	KDM5B inhibitor
Cc1cnc(CC2CCNC2)n1Cc1ccccc1 (stereo not given)	i
CCOc1ccc(CCNc2nc3c(-c4ccc(C)cc4)nnn3c3ccccc23)cc1OCC	i
Cc1noc(C)c1-c1cc2cc(CN(C)C)oc2c(NCc2cccc(F)c2)n1	i
COCc1ccc2c(c1)c(OC(C)(C)C(=O)NCc1ccncc1)nn2Cc1cccc(OC)c1	i
Cc1nccn1CCN(C)c1ccc(-c2nc(COc3ccccc3)no2)cn1	22µM*
COc1cccc(Nc2ccc3c(n2)C(C)(C(=O)NC2CCN(C)CC2)CN(C)C3)c1 (stereo not given)	i
CC1(C(=O)N2CCN(c3ccccn3)CC2)CCc2cnc(Nc3ccccc3)nc21 (stereo not given)	i
CN(C)CCCN(C(=O)COc1ccc(Cl)cc1)c1nc2c(F)cccc2s1	i
CN(C)c1cc(=O)c2ccnc(-c3ccccc3Oc3ccccc3)c2o1	35µM*
COCc1nn2c(c1-c1ccccc1)NC(=O)CC2C(=O)Nc1ccccc1Cl (stereo not given)	i
CC(C)C(=O)N1CCc2nnc([C@@H]3C[C@@H](O)CN3C)n2CC1	i
CCc1cccc(NC(=O)[C@@H]2COCC(=O)N2Cc2ccc(OC)cc2OC)c1	i
CN(c1cc(=O)c2ccnc(-c3cncnc3)c2o1)C1CCOCC1	i
Cn1nccc1CN1CCC2(CC1)NC(=O)c1ccccc1O2	i
COc1cc(=O)n2c(c1C(=O)Nc1cccc3c1CCCC3)CCCC2	i
Cc1ccc(NC(=O)CCn2cnc3c2c(=O)n(C)c(=O)n3C)cc1Cl	i
O=C(O)CCCC(=O)N1CCN2C(=O)c3cc(-c4ccco4)ccc3NC(=O)[C@@H]2C1	40µM*
Cc1nn(-c2ccc3nnc(C)n3n2)c2c1C(c1ccc(O)cc1)CC(=O)N2 (stereo not given)	i
c1c[nH]c(-c2nc3ncccc3[nH]2)c1	141µM*!
CC(C)c1ccc(CNCCCn2ccnc2)cc1	i
c1cncc(CCn2ccnc2-c2cc3n(n2)CCCNC3)c1	i
O=C(Cc1cccc(F)c1)N1CCC2(CC1)CN(c1ncccn1)CC2CO (stereo not given)	22µM*
O=C(Nc1ccc(-c2nnc3n2CCCC3)cc1)C1CCC1	i
COc1ccc(-c2cc(C[C@H]3CNCC[C@H]3CC(=O)N3CCOCC3)no2)cc1	i
O=C1Nc2ccc(-c3ccc4c(c3)OCO4)cc2C(=O)N2C[C@@H](NS(=O)(=O)c3ccc(F)cc3)C[C@@H]12	32µM*
SMILES	KDM5B inhibitor
COc1ccc(-c2ccc3nnc(CNC(=O)c4cc(Cl)ccc4OC)n3n2)cc1	i
COCCN1CCNc2nc(COc3cccc(F)c3)n(Cc3ccccc3)c2C1=O	i
Cn1ccc(C(=O)Nc2ccc3c(c2)OCCO3)n1	i
COc1ccc(-c2cc(-c3ccc(CO)cc3)cn3cncc23)cc1	4µM*
CN(c1ccccc1)c1cc(=O)c2ccnc(N3CCOCC3)c2o1	i
O=C(O)C1CCCC(C(=O)O)C1 (stereo not given)	i
COc1ccccc1N1CCN(S(=O)(=O)c2ccc(-c3coc(C)n3)cc2)CC1	i
